Consider 15 compounds from PubChem BioAssay (NCI).

About 83,000 compounds went through this panel and 20% of them were active in at least one assay; those are over-represented in the sample as a whole.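 In brief: 96-well plates, 48 h treatment, single concentration, percent growth endpoint.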 Values without a mark were called inactive. The source made the active and inactive calls. The calls were made as follows: active = growth percent below 10; inactive = the rest.

What all share (assay): NCI-60 one-dose screen, 48 h (100 = growth as untreated, 0 = no growth, -100 = all killed)
Test [1] relates to T-47D breast. The following applies: 10 µM unless noted.
The subject of test [2] is BT-549 breast. The following applies: 10 µM unless noted.
The test system of test [3] is MDA-MB-435 melanoma. The following applies: 10 µM unless noted.
The subject of test [4] is SW-620 colon. The following applies: 10 µM unless noted.
The test system of test [5] is MCF7 breast. The following applies: 10 µM unless noted.
Test [6] relates to HCT-116 colon. As to conditions: 10 µM unless noted.
Test [7] has as its system HCC-2998 colon. The following applies: 10 µM.
In test [8] the test system is KM12 colon. The following applies: 10 µM unless noted.

As for `O=C1NC(=O)[C@@H](c2cn3c4c(cccc24)CCC3)[C@@H]1c1c[nH]c2ccccc12`, the growth in test [1] is 24.3%; in test [2], 16.2%; in test [3] it was -13.2% (active); in test [4], 27.5%; in test [5], 19.5%; in test [6], 2.94% (active). The growth was 18.4% in test [7] and 4.42% (active) in test [8].

Take `Cc1cc2c3c(cccc3c1)C(=O)c1ccccc1-2`: the growth is 92.1% in test [1]; 95.3% in test [2]; 103% in test [3]; 94.7% in test [4]; 82% in test [5]; 96.1% in test [6]. The figures for the growth in test [7] and in test [8] were 98.2% and 93.3%, respectively.

In the case of `C/C(=N\NC(=O)Cn1c(-c2ccc(S(C)(=O)=O)cc2)nc2ccccc21)c1ccc(Cl)cc1`, the growth in test [1] was 81.3%; in test [2], 85%; in test [3], 97.4%; in test [4], 101%; in test [5], 82.9%; in test [6], 83.1%. Further, the growth in test [7] is 106%; in test [8] it was 95.6%.

In the case of `CN1CCN(Cc2ccc(NC(=O)c3[nH]ncc3Nc3ncnc4sc5c(c34)CCCC5)cc2)CC1`, the growth in test [1] was 9.76% (active); in test [2], -20.7% (active); in test [3] it was -89% (active); in test [4], -52% (active); in test [5], -67.2% (active); in test [6], -96% (active). Also, the growth is -74.9% (active) in test [7] and -64.3% (active) in test [8].

`C[C@@]1(C(=O)Nc2ccc(F)nc2)CCCN1c1nc(Nc2cc(C3CC3)[nH]n2)c2cccn2n1`: the growth in test [1] was 7.7% (active); in test [2], 27.3%; in test [3] it was 38.1%; in test [4], 16.4%; in test [5], 17.9%; in test [6], 7.82% (active). Besides, the growth in test [7] was 42.2%; in test [8] it was -23.6% (active).

For `CCN1CCN(c2nc(C)cc(N(CCCNc3ccnc4cc(Cl)ccc34)Cc3ccc4c(c3)OCO4)n2)CC1`, the growth was -60.9% (active) in test [1]; -53.1% (active) in test [2]; -86.8% (active) in test [3]; -32.3% (active) in test [4]; 7.69% (active) in test [5]; -9.36% (active) in test [6]. Moreover, the results for the growth in test [7] and in test [8] were -40.3% (active) and 23.7%, respectively.

With `CNC(=O)c1cnc(C)nc1-c1cc(C(C)(C)C)c(O)c(C(C)(C)C)c1`, the growth in test [1] is 99.3%; in test [2], 101%; in test [3] it was 98.5%; in test [4] it was 112%; in test [5] it was 93.4%; in test [6] it was 96.3%. Moreover, the figures for the growth in test [7] and in test [8] were 127% and 96.4%, respectively.

Consider `CCN1CCN(c2cc(C)nc(N(CCCNc3ccnc4cc(Cl)ccc34)Cc3ccc4c(c3)OCO4)n2)CC1`, for which the growth in test [1] is -51.8% (active); in test [2], -42.6% (active); in test [3] it was -73.7% (active); in test [4] it was -3.47% (active); in test [5] it was 4.2% (active); in test [6], 2.67% (active). The growth in test [7] was -42.3% (active); in test [8] it was 29.8%.

`CCN1CCN(Cc2ccc(-c3cc4c(N[C@H](C)c5ccccc5)ncnc4[nH]3)cc2)CC1`: the growth in test [1] is 29%; in test [2] it was 79.2%; in test [3] it was 37%; in test [4] it was 13.1%; in test [5], 48.6%; in test [6], 19.7%. Also, the figures for the growth in test [7] and in test [8] were 14.3% and 31.2%, respectively.

As to `CO[C@H]1C[C@@H]2CC[C@@H](C)[C@@](O)(O2)C(=O)C(=O)N2CCCC[C@H]2C(=O)O[C@H]([C@H](C)C[C@@H]2CC[C@@H](OC(=O)C(C)(CO)CO)[C@H](OC)C2)CC(=O)[C@H](C)/C=C(\C)[C@@H](O)[C@@H](OC)C(=O)[C@H](C)C[C@H](C)\C=C/C=C/C=C/1C`, the growth in test [1] is -6.15% (active); in test [2], 0.892% (active); in test [3] it was 33.1%; in test [4], 42.7%; in test [5], 5.53% (active); in test [6], 23.8%. Moreover, the growth was 41.6% in test [7] and 34.1% in test [8].

In the case of `O=C(NCCO)Nc1ccc(-c2nc(N3CCOCC3)c3cccn3n2)cc1`, the growth in test [1] was -32.6% (active); in test [2], -5.61% (active); in test [3], -6.22% (active); in test [4], 22.3%; in test [5], 7.74% (active); in test [6] it was 20.4%. For the same compound, the figures for the growth in test [7] and in test [8] were 24% and 14.7%, respectively.

`CCN1CCN(Cc2ccc(NC(=O)Nc3nc(-c4cc(OC)c(OC)c(OC)c4)cs3)cc2C(F)(F)F)CC1`: the growth in test [1] was -23.9% (active); in test [2], 45.3%; in test [3] it was -51.4% (active); in test [4] it was 3.34% (active); in test [5] it was -15.2% (active); in test [6], -58% (active). The growth in test [7] was -36.6% (active); in test [8], -56.8% (active).

Regarding `OCCNC(=S)Nc1ccc(-c2nc(N3C[C@H]4CC[C@@H](C3)O4)c3cccn3n2)cc1`, the growth in test [1] was -22.5% (active); in test [2] it was -8.04% (active); in test [3], 0.28% (active); in test [4] it was 11.6%; in test [5] it was 9.19% (active); in test [6], 22.6%. For the same compound, the values for the growth in test [7] and in test [8] were 20.8% and 12%, respectively.

Consider `COc1cc2c(Nc3ccc(Br)cc3F)ncnc2cc1OCC1CCN(C)CC1`, for which the growth was -22.9% (active) in test [1]; 42.9% in test [2]; -42.8% (active) in test [3]; 31.8% in test [4]; 31.3% in test [5]; 24.3% in test [6]. Also, the figures for the growth in test [7] and in test [8] were 19.3% and 38.1%, respectively.

On to `CC(C)[C@@H](C)/C=C/[C@@H](C)[C@H]1CCC2=C3C=CC4=CC(=O)CC[C@]4(C)[C@H]3CC[C@@]21C`, for which the growth in test [1] is 91.3%; in test [2], 102%; in test [3] it was 103%; in test [4], 109%; in test [5] it was 93.6%; in test [6], 93%. For the same compound, the growth in test [7] is 112%; in test [8] it was 104%.
